Assay outcomes (PubChem BioAssay)
Beta cell apopt – blocks beta cell apoptosis; INS-1E cytokine-induced death, ATP luminescence, 48 h; percent of positive-control rescue, neutral wells zero; protection from apoptosis, % (test concentration not listed); 300,000 tested, 0.8% active; AID 435005;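 active = Every replicate reaches about 75%, or at least half do and their mean reaches it too, limit read from the data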;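 also: 0% = cytokine-treated negative control wells and 100% = positive control rescue; higher means more ATP so stronger rescue from cytokine killing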
Mdm2 MdmX PPI – human Mdm2/MdmX binding inhibition; AID 485346; 330,000 tested, 3% active; O15151+Q00987; SaOS-2 split-luciferase Mdm2/MdmX complementation, luminescence; inhibition, % at 8 µM;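 active = inhibition of at least 50% at 8 µM in the primary screen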
Target sequence (O15151 whole entry, looked up): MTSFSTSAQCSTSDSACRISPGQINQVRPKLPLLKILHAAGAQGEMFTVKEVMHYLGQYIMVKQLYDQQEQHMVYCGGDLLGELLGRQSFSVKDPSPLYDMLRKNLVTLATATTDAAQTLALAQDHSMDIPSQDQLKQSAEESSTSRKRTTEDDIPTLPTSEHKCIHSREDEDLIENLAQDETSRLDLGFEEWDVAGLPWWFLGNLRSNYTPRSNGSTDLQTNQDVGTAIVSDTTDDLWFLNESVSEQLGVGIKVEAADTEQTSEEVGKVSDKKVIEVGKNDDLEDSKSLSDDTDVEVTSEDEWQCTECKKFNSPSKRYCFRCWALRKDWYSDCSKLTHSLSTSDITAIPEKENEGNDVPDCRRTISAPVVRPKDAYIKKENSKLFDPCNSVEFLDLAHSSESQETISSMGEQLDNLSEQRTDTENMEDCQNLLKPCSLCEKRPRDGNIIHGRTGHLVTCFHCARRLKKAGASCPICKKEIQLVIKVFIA
Target sequence (Q00987 whole entry, looked up): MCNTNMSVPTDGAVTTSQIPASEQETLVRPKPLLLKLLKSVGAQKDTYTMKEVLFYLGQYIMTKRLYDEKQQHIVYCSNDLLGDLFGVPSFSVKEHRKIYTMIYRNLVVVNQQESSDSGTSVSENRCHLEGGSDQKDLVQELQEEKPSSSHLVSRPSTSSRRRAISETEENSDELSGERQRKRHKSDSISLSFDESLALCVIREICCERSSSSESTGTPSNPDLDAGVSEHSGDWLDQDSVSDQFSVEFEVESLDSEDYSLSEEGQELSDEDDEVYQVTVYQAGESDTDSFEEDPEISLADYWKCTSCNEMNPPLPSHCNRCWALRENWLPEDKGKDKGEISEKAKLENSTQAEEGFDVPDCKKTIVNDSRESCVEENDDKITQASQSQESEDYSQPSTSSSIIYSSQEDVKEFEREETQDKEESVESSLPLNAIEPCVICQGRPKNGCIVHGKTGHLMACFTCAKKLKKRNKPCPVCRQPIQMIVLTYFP
SKKanGAS inh – inhibitors of SKKanGAS S. pyogenes growth in kanamycin (SK-promoter or general growth effect) | BacTiter-Glo, 6 h | inhibition, % at 7.5 µM | 300,000 tested, 1.3% active;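 active = mean replicate score, as percent of positive control median, at least 50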;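 also: strain carries kanamycin resistance gene driven by streptokinase promoter and grows in 40 µg/ml kanamycin; loss of luminescence reflects streptokinase promoter inhibition or plain growth inhibition; 0% = median of DMSO wells and 100% = positive control at its reference dose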
MPTP block – inhibitors of mitochondrial permeability transition pore; isolated mouse mitochondria, Ca2+ swelling absorbance, 30 min; 360,000 tested, 1.4% active; inhibition, % at 10 µM; AID 602449;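 active = inhibition of 50% or more, scaled per plate between neutral and stimulator controls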;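 also: 0% = DMSO wells given calcium and 100% = 1 mM EGTA wells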
NR3A LBD binder – NR3A (human) ligand-binding domain modulation; AID 1259313; NR3A LBD differential scanning fluorimetry, Tm shift; 0% = protein alone, 100% = glycine-bound protein; 340,000 tested, 2.5% active; Tm shift relative to glycine control, % at 25 µM;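 active = melting temperature shift of at least 10% of the positive control shift, at one fixed dose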
CSC inhib – cancer stem cell inhibition; cancer stem cell-like cells viability, luminescence; inhibition, % at 7.5 µM; 300,000 tested, 1.1% active; AID 2717; in the data active = inhibition above about 75%; tested in HMLE shEcad cells
MPTP counter – membrane potential counter-screen of mitochondrial pore inhibitors; isolated mitochondria, Rhodamine 123 fluorescence; inhibition, % at 10 µM; shares compounds with MPTP block; 5,000 tested, 78% active; in the data active = inhibition above about 22%;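 also: 0% = DMSO vehicle and 100% = positive control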
MPTP abs DR – MPTP inhibition, dose response swelling confirmation; shares compounds with MPTP block; isolated mitochondria swelling, absorbance; IC50, µM; 780 tested, 58% active; in the data active = IC50 below about 20 µM
MPTP cs DR – active in counter-screen for permeability transition pore inhibitors; shares compounds with MPTP block; isolated mitochondria counterscreen, fluorescence read-out; IC50, µM; 780 tested, 49% active; AID 651564; in the data active = IC50 below about 80 µM
* marks the source's active call; other numbers are inactive results; nt = no result shown. An excerpt weighted towards active compounds, which were near 6.9% of everything screened.

SMILES	Beta cell apopt	Mdm2 MdmX PPI	SKKanGAS inh	MPTP block	NR3A LBD binder	CSC inhib	MPTP counter	others
Cc1ccc(/C([O-])=C(/C(=S)Nc2ccc(SC(F)F)cc2)[n+]2ccccc2)cc1[N+](=O)[O-]	-3.1	-9.3	-2.9	64.1*	1.2	-19.0	80.0*
COc1ccc(S(=O)(=O)N2CCCCC2c2cc(C(=O)Nc3ccc(OC)cc3C)no2)cc1 (centres undefined)	nt	nt	nt	0.2	nt	nt	nt
Cc1ccc(-c2nn(-c3ccccc3)cc2C(=O)Nc2ccc(C)c(S(=O)(=O)N3CCOCC3)c2)cc1	7.0	-2.7	-7.0	4.3	7.8	7.6	nt
Cc1ccc(-c2nnn(CC(=O)N(Cc3ccco3)C(C(=O)NC(C)(C)C)c3ccc(C)o3)n2)o1 (centres undefined)	-12.4	12.1	-4.3	-0.2	-4.5	-0.8	nt
CC(NC(=O)Cc1cccc(C(F)(F)F)c1)c1ccc(F)cc1 (centres undefined)	-5.7	10.9	-4.4	-2.5	2.1	-6.1	nt
CN(/N=C/c1cc(Cl)cc(Cl)c1O)C(=S)NC(C)(C)C	14.5	7.6	27.6	85.1*	31.4*	99.6*	74.7*
CN(C)S(=O)(=O)c1cccc(-c2nn(-c3ccccc3)cc2/C=C2\SC(=S)NC2=O)c1	37.7	nt	nt	97.4*	11.2*	94.1*	45.3*
COc1ccc(C(=O)N/C(=C\c2cn(S(=O)(=O)N(C)C)c3ccccc23)C(=O)N2CCN(C)CC2)cc1OC	nt	nt	nt	0.8	nt	nt	nt
OC(Cc1cccc(Br)c1)c1ncc(-c2ccccc2C(F)(F)F)[nH]1 (centres undefined)	nt	nt	nt	5.7	nt	nt	nt
CCN(C[C@H]1N[C@@](CC)(C(=O)OC)[C@H]2C(=O)N(Cc3ccccc3)C(=O)[C@@H]12)C(=O)c1ccc(F)cc1	-10.9	-19.5	nt	0.5	-0.5	-11.6	nt
Fc1ccc(NC(=S)NCc2ccccc2Cl)cc1	nt	-6.8	2.5	92.4*	-5.4	3.4	76.0*
CN1CCN(c2ccc(-c3ccnn3C(=O)Nc3cccc(C(F)(F)F)c3)cc2)CC1	8.4	-44.1	nt	86.7*	-0.8	18.7	100.2*
O=C(NC(c1ccc(Cl)cc1)c1ccsc1)C1CCN(CCOc2ccc(Cl)cc2)CC1 (centres undefined)	nt	nt	nt	2.0	nt	nt	nt
N#C/C(=C(/O)COC(=O)c1ccc(C#N)cc1)c1nc2ccccc2s1	0.5	0.5	25.8	78.6*	2.5	-0.3	88.4*
CCOC(=O)C1=C(CC)Nc2ccccc2N/C1=N\S(=O)(=O)c1cc(Br)ccc1Br	nt	44.3	37.5	65.6*	-4.9	nt	82.5*
Cc1cc(CN2CCCC(C(=O)Nc3cccc(-n4cccn4)c3)C2)cc(C)c1O (centres undefined)	2.7	6.1	2.3	70.4*	-0.8	-5.4	85.2*
COC(=O)[C@]12CCCCC=C1N(Cc1cccc3ccccc13)C(=O)[C@H](CC(=O)NCc1ccc(OC)c(OC)c1)C2	nt	nt	nt	-0.6	nt	nt	nt
Cc1ccc(Nc2cc(C(=O)NCCCN3CCOCC3)c3ccccc3n2)cc1C	nt	13.1	3.2	0.9	0.1	-13.6	nt
